Data as given in PubChem BioAssay (NCATS).
Several values for one entry are separate records, joined by “and”; a condition that tells them apart may be missing. Equal values may be shown once. Records with an inconclusive call do not appear. Activity calls are given as the source filed them. Calls follow the shape of the dose curve; as a rule, active = well fitted cell-killing curve with a large enough effect; inconclusive = small, poorly fitted or top-dose-only effect; inactive = flat fitted curve, though single readings scatter.

Experiment: Cellular viability qHTS for adrenocortical cancer (ACC) cell line SW-13 (AID 1963989); also: nearly all actives have a fitted effect of over 65% in size;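 as to activity (max response): cells grown in serum-free medium with ITS supplement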
Conditions: SW-13 ACC cells viability, CellTiter-Glo, 48 h; activity (max response): stronger effect = lower value
In short: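 SW-13 cells in ITS-supplemented serum-free DMEM were plated overnight, then exposed for 48 h at 37C to compound titrations (up to 46 uM final). Viability was read by CellTiter-Glo luminescence; four-parameter logistic fits gave IC50 and efficacy.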
% is scaled to controls: 0 for no effect and ±100 for the full control effect; potency is read from the fitted curve at half-maximal effect.

Structure (SMILES) | activity (max response) | Potency
CCC1Nc2cc(Cl)c(S(N)(=O)=O)cc2S(=O)(=O)N1 (stereo not given) | 2.08% (inactive) | 
O=C(/C=C/c1cccc(S(=O)(=O)Nc2ccccc2)c1)NO |  | 3.55 µM (active)
Nc1ccc(C(=O)OCC(O)CO)cc1 (stereo not given) | 13.4% (inactive) | 
CO[C@@]1(NC(=O)C(C(=O)O)c2ccc(O)cc2)C(=O)N2C(C(=O)O)=C(CSc3nnnn3C)CO[C@@H]21 (stereo not given in full) | 13.4% (inactive) | 
Cc1ccc(-c2ncc(Cl)cc2-c2ccc(S(C)(=O)=O)cc2)cn1 | 3.04% (inactive) and -7.76% (inactive) | 
CNCc1ccc(-c2cc(-c3nc(-c4ccc(S(=O)(=O)C(C)C)cc4)cnc3N)on2)cc1 |  | 3.98 µM (active)
CCCCCCCCCCCCCCCC[N+](C)(C)CCN(Cc1ccc(OC)cc1)c1ncccn1 |  | 20.6 µM (active)
NCC1CCN(c2nccc(-c3ccc4ccccc4c3)n2)CC1 |  | 22.4 µM (active)
O=C(O)c1ccccc1C(=O)Nc1ccc(S(=O)(=O)Nc2nccs2)cc1 | -9.68% (inactive) | 
CCN[C@H]1CN(CCCOC)S(=O)(=O)c2sc(S(N)(=O)=O)cc21 | 7.66% (inactive) | 
CNC(=O)[C@H](Cc1c[nH]c2ccccc12)NC(=O)[C@@H](CC(=O)NO)CC(C)C | -15.7% (inactive) | 
CC[C@@H](C)Nc1cc(C(=O)NC2CC3CC[C@@H](C2)N3c2ccc(C(=O)C3CC3)cn2)c(C)cc1C(N)=O (stereo not given in full) |  | 0.178 µM (active)
O=C(O)C(S)C(S)C(=O)O (stereo not given) | 13.2% (inactive) | 
O=[N+]([O-])c1ccc(O)c2ncccc12 |  | 2.91 µM (active) and 10 µM (active)
Cc1cc(-c2nc3cc(F)ccc3s2)ccc1NC(=O)[C@@H](N)CCCCN |  | 25.1 µM (active)
Cc1ccc([N+](=O)[O-])cc1S(=O)(=O)N(C)/N=C/c1cnc2ccc(Br)cn12 |  | 0.282 µM (active)
C[C@H]1[C@H](O)O[C@@H]2O[C@@]3(C)CC[C@H]4[C@H](C)CC[C@@H]1[C@@]24OO3 |  | 12.6 µM (active)
C[N+](C)(C)CCOC(=O)CCC(=O)OCC[N+](C)(C)C | 11.2% (inactive) | 

Structure (SMILES) | activity (max response) | Potency
Cc1c(-c2ccccc2)oc2c(C(=O)OCCN3CCCCC3)cccc2c1=O | -7.2% (inactive) | 
O=C1NCCN1CCN1CCC(c2cn(-c3ccc(F)cc3)c3ccc(Cl)cc23)CC1 |  | 10.3 µM (active)
Cc1ccc(S(=O)(=O)Cc2nc(-c3ccc(C(=O)NCc4cccnc4)cc3)oc2C)cc1 |  | 0.199 µM (active)
O=C(CCCCCCNC(=O)c1cnc(N(c2ccccc2)c2ccccc2Cl)nc1)NO |  | 14.1 µM (active)
O=C(O)CNC(=O)c1nc(Cl)c2ccccc2c1O | 8.31% (inactive) | 
O=[N+]([O-])c1cncn1CCN1CCOCC1 | 13.4% (inactive) and -13.9% (inactive) | 
C[C@@H](OC[C@@]1(c2ccccc2)CC[C@]2(CCC(=O)N2)CN1)c1cc(C(F)(F)F)cc(C(F)(F)F)c1 |  | 25.1 µM (active)
C=CCc1cccc(/C=N/NC(=O)CN2CCN(Cc3ccccc3)CC2)c1O |  | 8.91 µM (active)
Cc1ccc(C(C)OC(=O)C2(C)CCC(C(=O)O)C2(C)C)cc1 (stereo not given) | 8.64% (inactive) | 
c1ccc(Cn2c(-c3ccc(OCC(C4CCNCC4)n4c(-c5ccccc5)nc5ccccc54)cc3)nc3ccccc32)cc1 (stereo not given) |  | 25.1 µM (active)
CC/C=C(\C(=O)N[C@@H]1C(=O)N2C(C(=O)OCOC(=O)C(C)(C)C)=C(COC(N)=O)CS[C@H]12)c1csc(N)n1 | 13.8% (inactive) | 
CN1CC(=O)N2[C@H](c3ccc4c(c3)OCO4)c3[nH]c4ccccc4c3C[C@@H]2C1=O | 17.1% (inactive) and 13.1% (inactive) | 
CN(C(=O)c1c(O)c2ccccc2n(C)c1=O)c1ccccc1 | 3.23% (inactive) and -16.1% (inactive) | 
Cc1ccc2c(Cl)cc(Cl)c(O)c2n1 | 9.37% (inactive) | 
O=C1[C@H](CC[C@H](O)c2ccc(F)cc2)[C@@H](c2ccc(O)cc2)N1c1ccc(F)cc1 | -3.67% (inactive) and -14.5% (inactive) | 
O=C(CCCCCCC(=O)N/N=C/c1ccc(N(c2ccccc2)c2ccccc2)cc1)NO |  | 28.2 µM (active)
CCCCCN(CCCCC)C(=O)C(CCC(=O)O)NC(=O)c1ccc(Cl)c(Cl)c1 (stereo not given) | 5.36% (inactive) | 
